According to PubChem BioAssay AID1159580 (chemical genetic matrix, 2015):
Where “and” joins values, the source holds several entries; their conditions need not be identical. Equal values may be shown once. Hit rate of the full screen: of about 5,500 compounds, about 2,000 (36%) were called active. About 18% were inconclusive and are not listed. No stated cut-off is given here; in the data, active means normalized growth mostly below about 0.91 (no sharp cut-off); inconclusive means no clear call, values can overlap the other calls; inactive means mostly above about 0.92. This is one part of the list.

Assay: chemical genetic growth profiling, strain panel (AID 1159580);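 further: tested at 20 µM; growth read once vehicle control cultures reached saturation at 30 °C; 1 = growth at the plate median or of vehicle wells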
Details: growth OD

Measured: normalized growth

NCCS
inactive: S. cerevisiae deletion strains, locus YJR075W, strain HOC1, stronger effect = lower value 1.01 | S. cerevisiae deletion strains, locus YKL009W, strain mrt4, stronger effect = lower value 0.998 | S. cerevisiae deletion strains, locus YKL068W, stronger effect = lower value 1 | S. cerevisiae deletion strains, locus YKL085W, strain MDH1 (second series), stronger effect = lower value 1.01 | S. cerevisiae deletion strains, locus YKL085W, strain MDH1, stronger effect = lower value 1.01 | S. cerevisiae deletion strains, locus YKL160W, strain elf1, stronger effect = lower value 0.986 | S. cerevisiae deletion strains, locus YKL190W, strain CNB1, stronger effect = lower value 1.01 | S. cerevisiae deletion strains, locus YKR001C, strain vps1, stronger effect = lower value 1.01 | S. cerevisiae deletion strains, locus YKR026C, strain gcn3, stronger effect = lower value 0.947 | S. cerevisiae deletion strains, locus YKR091W, strain srl3, stronger effect = lower value 0.991 | S. cerevisiae deletion strains, locus YLL001W, strain dnm1, stronger effect = lower value 1 | S. cerevisiae deletion strains, locus YLL026W, stronger effect = lower value 0.996 | S. cerevisiae deletion strains, locus YLL041C, strain sdh2, stronger effect = lower value 0.998 | S. cerevisiae deletion strains, locus YLR027C, strain aat2, stronger effect = lower value 0.984 | S. cerevisiae deletion strains, locus YLR039C, strain RIC1, stronger effect = lower value 1.05 | S. cerevisiae deletion strains, locus YLR058C, strain SHM2, stronger effect = lower value 1.02 | S. cerevisiae deletion strains, locus YLR102C, strain apc9, stronger effect = lower value 1.01 | S. cerevisiae deletion strains, locus YLR113W, strain HOG1, stronger effect = lower value 0.996 | S. cerevisiae deletion strains, locus YLR221C, strain rsa3, stronger effect = lower value 0.992 | S. cerevisiae deletion strains, locus YLR258W, strain gsy2, stronger effect = lower value 0.998 | S. cerevisiae deletion strains, locus YLR262C, strain YPT6 (second series), stronger effect = lower value 0.953 | S. cerevisiae deletion strains, locus YLR262C, strain YPT6, stronger effect = lower value 1.03 | S. cerevisiae deletion strains, locus YLR268W, strain sec22, stronger effect = lower value 1.01 | S. cerevisiae deletion strains, locus YLR320W, strain mms22, stronger effect = lower value 0.985 | S. cerevisiae deletion strains, locus YLR330W, strain CHS5, stronger effect = lower value 1.01 | S. cerevisiae deletion strains, locus YLR342W, strain FKS1 (second series), stronger effect = lower value 1.04 | S. cerevisiae deletion strains, locus YLR342W, strain FKS1, stronger effect = lower value 0.969 | S. cerevisiae deletion strains, locus YLR357W, strain rsc2, stronger effect = lower value 0.962 | S. cerevisiae deletion strains, locus YLR370C, strain arc18, stronger effect = lower value 0.989 | S. cerevisiae deletion strains, locus YLR371W, strain rom2, stronger effect = lower value 1.02 | S. cerevisiae deletion strains, locus YLR384C, strain iki3, stronger effect = lower value 0.999 | S. cerevisiae deletion strains, locus YLR418C, strain cdc73, stronger effect = lower value 1.03 | S. cerevisiae deletion strains, locus YML016C, strain PPZ1, stronger effect = lower value 1.02 | S. cerevisiae deletion strains, locus YML032C, strain rad52, stronger effect = lower value 1.02 | S. cerevisiae deletion strains, locus YML120C, strain ndi1, stronger effect = lower value 0.988 | S. cerevisiae deletion strains, locus YML124C, strain tub3, stronger effect = lower value 1.02 | S. cerevisiae deletion strains, locus YMR058W, strain fet3, stronger effect = lower value 0.985 | S. cerevisiae deletion strains, locus YMR078C, strain ctf18, stronger effect = lower value 1.01 | S. cerevisiae deletion strains, locus YMR125W, strain sto1, stronger effect = lower value 0.968 | S. cerevisiae deletion strains, locus YMR129W, stronger effect = lower value 1.01 | S. cerevisiae deletion strains, locus YMR205C, strain PFK2, stronger effect = lower value 0.983 | S. cerevisiae deletion strains, locus YMR223W, strain ubp8, stronger effect = lower value 1.01 | S. cerevisiae deletion strains, locus YMR231W, strain pep5, stronger effect = lower value 0.999 | S. cerevisiae deletion strains, locus YMR263W, strain SAP30, stronger effect = lower value 1.01 and 0.99 | S. cerevisiae deletion strains, locus YMR307W, strain GAS1, stronger effect = lower value 1.02 | S. cerevisiae deletion strains, locus YNL067W, strain RPL9B, stronger effect = lower value 1.01 | S. cerevisiae deletion strains, locus YNL071W, strain lat1, stronger effect = lower value 0.956 | S. cerevisiae deletion strains, locus YNL128W, strain TEP1, stronger effect = lower value 1.01 | S. cerevisiae deletion strains, locus YNL153C, strain GIM3, stronger effect = lower value 1.01 | S. cerevisiae deletion strains, locus YNL175C, strain NOP13, stronger effect = lower value 1 | S. cerevisiae deletion strains, locus YNL183C, strain NPR1, stronger effect = lower value 0.981 | S. cerevisiae deletion strains, locus YNL197C, strain WHI3, stronger effect = lower value 1.01 | S. cerevisiae deletion strains, locus YNL209W, strain ssb2, stronger effect = lower value 0.989 | S. cerevisiae deletion strains, locus YNL224C, strain SQS1, stronger effect = lower value 1 | S. cerevisiae deletion strains, locus YNL233W, strain BNI4, stronger effect = lower value 1.02 | S. cerevisiae deletion strains, locus YNL248C, strain rpa49, stronger effect = lower value 0.983 | S. cerevisiae deletion strains, locus YNL250W, strain rad50, stronger effect = lower value 1.02 | S. cerevisiae deletion strains, locus YNL271C, strain bni1, stronger effect = lower value 1.01 | S. cerevisiae deletion strains, locus YNL298W, strain CLA4, stronger effect = lower value 1.03 | S. cerevisiae deletion strains, locus YNL307C, strain MCK1, stronger effect = lower value 1.02 | S. cerevisiae deletion strains, locus YNL322C, strain KRE1 (second series), stronger effect = lower value 0.979 | S. cerevisiae deletion strains, locus YNL322C, strain KRE1, stronger effect = lower value 1.01 and 1.02 | S. cerevisiae deletion strains, locus YNR049C, strain mso1, stronger effect = lower value 0.972 | S. cerevisiae deletion strains, locus YNR052C, strain pop2, stronger effect = lower value 1.01 | S. cerevisiae deletion strains, locus YOL006C, strain TOP1, stronger effect = lower value 1.04 | S. cerevisiae deletion strains, locus YOL012C, strain htz1 1.32 | S. cerevisiae deletion strains, locus YOL147C, strain pex11, stronger effect = lower value 1.02 | S. cerevisiae deletion strains, locus YOR001W, strain rrp6, stronger effect = lower value 0.992 | S. cerevisiae deletion strains, locus YOR061W, strain CKA2, stronger effect = lower value 1.02 | S. cerevisiae deletion strains, locus YOR069W, strain VPS5, stronger effect = lower value 1.01 | S. cerevisiae deletion strains, locus YOR070C, strain gyp1, stronger effect = lower value 0.982 | S. cerevisiae deletion strains, locus YOR080W, strain dia2, stronger effect = lower value 0.984 | S. cerevisiae deletion strains, locus YOR083W, strain WHI5 (second series), stronger effect = lower value 1.02 | S. cerevisiae deletion strains, locus YOR083W, strain WHI5, stronger effect = lower value 0.983 | S. cerevisiae deletion strains, locus YOR106W, strain vam3, stronger effect = lower value 0.969 | S. cerevisiae deletion strains, locus YOR136W, strain idh2, stronger effect = lower value 1.02 | S. cerevisiae deletion strains, locus YOR144C, strain elg1, stronger effect = lower value 1.02 | S. cerevisiae deletion strains, locus YOR184W, strain ser1, stronger effect = lower value 0.999 | S. cerevisiae deletion strains, locus YOR231W, strain MKK1, stronger effect = lower value 1.02 | S. cerevisiae deletion strains, locus YOR265W, strain rbl2, stronger effect = lower value 0.997 | S. cerevisiae deletion strains, locus YOR270C, strain vph1, stronger effect = lower value 0.995 | S. cerevisiae deletion strains, locus YOR290C, strain snf2, stronger effect = lower value 0.982 | S. cerevisiae deletion strains, locus YOR316C, strain cot1, stronger effect = lower value 1.02 | S. cerevisiae deletion strains, locus YPL051W, strain arl3, stronger effect = lower value 1 | S. cerevisiae deletion strains, locus YPL055C, strain LGE1, stronger effect = lower value 1.01 | S. cerevisiae deletion strains, locus YPL078C, strain atp4, stronger effect = lower value 0.988 | S. cerevisiae deletion strains, locus YPL106C, strain sse1, stronger effect = lower value 0.957 | S. cerevisiae deletion strains, locus YPL240C, strain hsp82, stronger effect = lower value 0.992 | S. cerevisiae deletion strains, locus YPL241C, strain CIN2, stronger effect = lower value 1.01 and 1 | S. cerevisiae deletion strains, locus YPL256C, strain CLN2, stronger effect = lower value 1.08 | S. cerevisiae deletion strains, locus YPR119W, strain clb2, stronger effect = lower value 1.01 | S. cerevisiae deletion strains, locus YPR141C, strain kar3, stronger effect = lower value 1.03 | S. cerevisiae deletion strains, locus YPR163C, strain tif3, stronger effect = lower value 1.02 | S. cerevisiae deletion strains, locus YPR167C, strain met16, stronger effect = lower value 1.01 | S. cerevisiae deletion strains, strain wtn01, stronger effect = lower value 1.09 | S. cerevisiae strains, strain wild type, stronger effect = lower value 1
